The list is not random: actives were taken first. Their share in the collection is about 2.3%.
CHRM1 PAM: positive allosteric modulators of human M1 muscarinic receptor; P11229; 0.088% of 360,000 active; activation, % at 3 µM; CHO-K1 hM1, Fluo-8 calcium fluorescence, ACh EC20; 0% = ACh EC20, 100% = maximal ACh; in the data active = activation above about 19%, passing the limit was not always enough
Target sequence (P11229 whole entry, looked up): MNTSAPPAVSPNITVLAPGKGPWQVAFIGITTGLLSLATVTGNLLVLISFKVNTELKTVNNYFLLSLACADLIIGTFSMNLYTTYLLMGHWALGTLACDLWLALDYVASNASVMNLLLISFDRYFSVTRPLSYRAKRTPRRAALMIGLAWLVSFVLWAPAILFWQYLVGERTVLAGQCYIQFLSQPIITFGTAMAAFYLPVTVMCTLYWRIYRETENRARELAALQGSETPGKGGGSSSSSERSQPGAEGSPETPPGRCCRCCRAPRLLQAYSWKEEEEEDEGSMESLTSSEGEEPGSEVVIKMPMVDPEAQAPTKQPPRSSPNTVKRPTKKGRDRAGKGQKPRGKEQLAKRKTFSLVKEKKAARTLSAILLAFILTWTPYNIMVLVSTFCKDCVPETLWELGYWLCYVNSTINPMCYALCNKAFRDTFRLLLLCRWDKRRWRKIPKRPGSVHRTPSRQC
CHO-K1 Ca ag: M1 agonist counterscreen hit in parental CHO-K1 cells; activation, % at 3 µM; Fluo-8 calcium fluorescence; scaled to maximal ATP response, vehicle zero; AID 602248; 0.48% of 360,000 active; in the data active = activation above about 15%;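 note: untransfected CHO-K1 host cells lacking M1 receptor as counterscreen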
CHRM1 agonist: human M1 muscarinic receptor agonism; activation, % at 3 µM; 0.33% of 360,000 active; CHO-K1 hM1, Fluo-8 calcium fluorescence, agonist mode; 0% DMSO, 100% acetylcholine EC100; P11229; AID 588814;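 active = activation above the run's mean compound activation plus 3 SD, cut at about 16% in these data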;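 note: peak over basal fluorescence ratio within a 140 s kinetic read after compound addition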
M1 antag: human CHRM1 antagonism. P11229. 1.3% of 360,000 active. CHO-K1 hM1, Fluo-8 calcium fluorescence, ACh EC80 antagonist. AID 588852. inhibition, % at 3 µM;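 active = percent inhibition above its own plate's cutoff, namely the mean of that plate's compound wells plus 3 SD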;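 note: peak over basal fluorescence ratio during 140 s after agonist addition; 0% = ACh EC80 plus DMSO and 100% = DMSO alone without agonist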
CHO-K1 Ca PAM: counter-screen for M1 PAMs: effect in parental CHO-K1 cells. ATP EC20, Fluo-8 calcium fluorescence; 0% at ATP EC20, 100% at ATP max. activation, % at 3 µM. 0.02% of 360,000 active. AID 602247;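 active = activation above the run cutoff, the mean activation of all test compounds plus 3 SD, cut at about 40% in these data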;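 note: peak over basal fluorescence ratio in a 140 s read after ATP addition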
CHO-K1 Ca antag: counter-screen for M1 antagonists: effect in parental CHO-K1 cells; ATP-induced calcium, Fluo-8 fluorescence; inhibition, % at 3 µM; AID 602250; 0.6% of 360,000 active;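 active = inhibition above a per-plate cutoff, the plate's mean sample inhibition plus 3 SD, cut at about 24% in these data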;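 note: 0% = DMSO plus EC80 ATP and 100% = DMSO alone without ATP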
An asterisk follows results filed as active.

SMILES | CHRM1 PAM | CHO-K1 Ca ag | CHRM1 agonist | M1 antag | CHO-K1 Ca PAM | CHO-K1 Ca antag
CC(=O)c1cccc(CN2CCN(Cc3ccc(F)cc3)C(CCO)C2)c1 (stereo unspecified) | -1.8 | 0.1 | -11.7 | 3.8 | 9.4 | 10.1
CCN1CCN(c2ccc(S(=O)(=O)N3CCOCC3)cc2NC(=O)c2ccc(Cl)cc2Cl)CC1 | 6.0 | 3.0 | -6.1 | -7.1 | 26.5 | 5.3
CC1(c2ccccc2)NC(=O)N(CC(=O)Nc2ccccc2N2CCCCC2)C1=O (stereo unspecified) | 5.8 | 6.5 | 22.3* | -2.6 | 17.5 | -11.2
C=CCOc1ccc(C2=NOC(C(=O)Nc3ccc4c(c3)OCCO4)C2)cc1OC (stereo unspecified) | 7.0 | 1.4 | -3.2 | -6.6 | 10.1 | -13.9
CC(=O)c1ccc2c3c(cccc13)C(=O)N(c1c(C)nn(C)c1C)C2=O | 2.1 | 1.9 | 2.0 | -12.7 | 11.9 | -2.5
Cc1cn([C@H]2C[C@H](O)[C@@H](/C=C/C(=O)NCCC(C)C)O2)c(=O)[nH]c1=O | 4.1 | 0.7 | -3.1 | -27.5 | 13.5 | -16.3
C[C@@H](NC(=O)Cn1ccc(N)nc1=O)c1cccc2ccccc12 | 10.7 | 0.5 | -2.4 | -17.9 | 25.0 | -12.2
OC[C@@H]1CN(Cc2ccc3c(c2)OCO3)C[C@H](n2cnc3c(NC4CCCC4)ncnc32)O1 | 6.8 | 1.4 | -2.6 | -11.1 | 21.4 | 1.1
CCCCN(C)C(=O)c1ccc2c(c1)N(CC)C(=O)c1ccccc1S2=O (stereo unspecified) | -19.1 | -0.2 | -9.7 | 23.4 | -10.0 | -0.3
N#CCc1ccc(-c2cccc3nccn23)cc1 | -0.4 | 1.4 | -8.6 | -8.4 | 21.1 | -15.0
CCOC(=O)c1c(C)n(C)c2cc(Br)c(C)cc12 | 4.9 | -0.2 | 2.4 | -5.3 | -0.4 | -11.4
CCOC(=O)C1CCN(S(=O)(=O)c2ccc(Cl)nc2)CC1 | -8.7 | 0.7 | -4.1 | 28.1* | -7.9 | -5.2
O=C1CN(C(=O)c2ccccc2)C(c2ccccc2)c2cc(F)ccc2N1 (stereo unspecified) | 7.8 | 4.4 | -9.2 | -8.5 | -9.2 | -13.1
OC(CSc1ccccc1)CN1CCN(c2ccc(Cl)cc2)CC1 (stereo unspecified) | -0.3 | 1.8 | 14.9 | -12.0 | 6.2 | -9.0
Cc1ccc(F)c(S(=O)(=O)NC(=O)C2(C)CCN2C(=O)c2ccc(C(F)(F)F)nc2C)c1 (stereo unspecified) | 6.4 | -0.3 | 0.3 | -6.8 | -2.4 | 1.6
Cn1c(O)c(C=NCCCCCC(=O)O)c(=O)n(C)c1=O | 10.2 | 1.2 | -1.7 | -13.0 | 14.7 | -4.1
Nc1nc(N)c(Br)c(Nc2ccc(Cl)c(Cl)c2)n1 | 3.1 | 0.2 | 5.9 | -2.1 | 3.1 | -15.7
CC(=O)NC(c1ccccc1)c1nc(-c2cccc(C(F)(F)F)c2)cs1 (stereo unspecified) | 3.0 | 1.2 | -4.2 | -12.4 | -15.6 | 29.3*
COc1ccccc1N(C)S(=O)(=O)c1ccc(C(=O)NCC(c2ccco2)N2CCCCC2)cc1 (stereo unspecified) | -3.8 | 2.2 | -6.9 | 6.3 | -0.8 | -3.1
CCOc1ccc(CN2CCCC(CO)(Cc3ccc(F)cc3)C2)cc1 (stereo unspecified) | -21.6 | 2.2 | -7.5 | 40.0* | 20.6 | -14.6
COc1cccc(C(=O)/C=C2\Sc3ccccc3N2C)c1 | 11.8 | -0.2 | -4.3 | 0.6 | -11.3 | 24.0*
Cc1ccc2nc3c(c(C(=O)OCC(=O)NC4CCS(=O)(=O)C4)c2c1)CCCC3 (stereo unspecified) | -2.2 | 0.4 | -6.6 | 4.8 | -1.2 | -0.2
O=C(Nc1ccccc1)c1cc(C2CCCN(C(=O)c3ccccc3)C2)on1 (stereo unspecified) | 0.9 | 1.5 | -8.1 | -9.0 | 16.8 | -13.7
CCCC1c2ccc(C)n2CCN1C(=O)Nc1ccc(F)cc1 (stereo unspecified) | 10.1 | 1.9 | -1.1 | -13.4 | 1.3 | 2.4
COCCCNc1ncnc2sc3c(c12)CCC(C)C3 (stereo unspecified) | -0.5 | -0.1 | -4.4 | 3.4 | -5.2 | 29.7*
SMILES | CHRM1 PAM | CHO-K1 Ca ag | CHRM1 agonist | M1 antag | CHO-K1 Ca PAM | CHO-K1 Ca antag
CC(=O)NN1C(=O)/C(=C\c2ccc(Br)o2)SC1=S | -5.9 | 0.7 | -3.1 | 7.1 | 5.2 | 7.3
NS(=O)(=O)c1ccc(CCNC(=O)c2ccccc2F)cc1 | -6.0 | 0.1 | -3.9 | 8.0 | -9.9 | 27.9*
C(=C\c1ccccc1)/CN1CCN(C(c2ccccc2)c2nnnn2C2CCCCC2)CC1 (stereo unspecified) | -26.1 | 0.1 | -6.3 | 43.3* | 2.7 | -9.5
COCc1c(C(=O)OCC(=O)NCc2ccco2)oc2ccccc12 | 3.1 | 0.0 | -7.0 | -6.2 | -14.0 | 24.4*
CN(C(=O)COC(=O)c1n[nH]c2ccccc12)C1CCS(=O)(=O)C1 (stereo unspecified) | 1.3 | -0.2 | -5.4 | -8.3 | 9.6 | -12.1
NC(=O)C1=C(c2ccccc2)c2ccccc2C1=O | 3.0 | 2.4 | 8.8 | 5.5 | -18.4 | 27.5*
O=C(Cc1ccc(Cl)cc1)Nc1ccncc1 | 5.2 | 8.6 | -1.2 | -7.2 | -6.1 | 10.2
CCOC(=O)c1c(C)nc2sc(C(=O)Nc3ccc(C(C)=O)cc3)c(N)c2c1-c1ccc(OC)cc1 | -8.8 | 1.6 | -2.3 | 37.6* | -2.9 | 8.0
CN(Cc1cccc2cnccc12)C(=O)c1cc(COc2ccc(F)cc2F)on1 | -7.7 | 10.8 | -1.6 | 15.0 | -22.2 | 9.9
CC(C)C[C@H]1CNC(=S)N1CC1CCN(CCCCc2ccccc2)CC1 | -30.0 | 0.5 | -11.0 | 51.7* | -6.7 | -1.2
CC(C)Oc1ccc(C(CCNCc2ccc(O)cc2)c2ccccc2)cc1 (stereo unspecified) | -10.0 | 20.8* | -4.3 | 10.6 | 2.4 | 14.7
COc1ccc(NS(=O)(=O)c2ccc(OCC(=O)N3CCOCC3)cc2)cc1 | -2.3 | 3.1 | -0.1 | 3.1 | 17.6 | 3.8
Nc1ccc(NC(=O)c2ccccc2)c2c1C(=O)c1ccccc1C2=O | -1.8 | -0.1 | -3.8 | 8.7 | -9.5 | 26.0*
C[C@H](CO)N1C[C@H](C)[C@@H](CN(C)S(=O)(=O)c2ccccc2)Oc2c(NS(=O)(=O)c3ccccc3)cccc2C1=O | 3.8 | 0.2 | -4.8 | -1.2 | 1.1 | -11.1
Nc1ncnc2c1ncn2C1CCCO1 (stereo unspecified) | -10.5 | 0.3 | 19.5* | -17.1 | -0.1 | -1.5
CCCCN(C(=O)C1CC(=O)N(c2ccc(CC)cc2)C1)c1c(N)n(CCC)c(=O)[nH]c1=O (stereo unspecified) | 5.8 | 0.4 | -2.9 | -8.8 | 20.0 | -6.5
CCOC(=O)c1nn(-c2ccc(C)cc2)c(=O)c2c(N)scc12 | -6.6 | -0.8 | 0.2 | 22.1 | -9.4 | 32.8*
CCN(CC)C(=O)CSc1nsc(SCC(=O)N(CC)CC)c1C#N | -5.7 | -0.1 | -3.2 | 14.8 | -9.2 | 26.3*
CC1=C([N+](=O)[O-])C(c2ccccc2Cl)NC(=O)N1C (stereo unspecified) | 9.2 | 17.1* | 1.0 | -9.8 | 23.4 | -10.4
COc1ccc(CCN2C(=O)CSC2=Nc2ccc(C(C)C)cc2)cc1OC | -15.1 | 8.8 | -2.0 | 40.7* | -6.1 | 12.9
